# Measured values reported in PubChem BioAssay.
# Target: Albumin (Bos taurus) (UniProt P02769)
# Experiment: bovine serum albumin binders on microarray, profiling panel, artefact control for SMM control protein annotation, biochemical, small-molecule microarray, Alexa647 label, 635/667 nm fluorescence (AID 1118);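 also: score merges 667 nm emission intensity and signal-to-noise per printed compound spot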
# Conditions: BSA-A647 binding, fluorescence 635 nm, higher = more signal
# Sequence of Albumin (Bos taurus) (P02769 whole entry, looked up): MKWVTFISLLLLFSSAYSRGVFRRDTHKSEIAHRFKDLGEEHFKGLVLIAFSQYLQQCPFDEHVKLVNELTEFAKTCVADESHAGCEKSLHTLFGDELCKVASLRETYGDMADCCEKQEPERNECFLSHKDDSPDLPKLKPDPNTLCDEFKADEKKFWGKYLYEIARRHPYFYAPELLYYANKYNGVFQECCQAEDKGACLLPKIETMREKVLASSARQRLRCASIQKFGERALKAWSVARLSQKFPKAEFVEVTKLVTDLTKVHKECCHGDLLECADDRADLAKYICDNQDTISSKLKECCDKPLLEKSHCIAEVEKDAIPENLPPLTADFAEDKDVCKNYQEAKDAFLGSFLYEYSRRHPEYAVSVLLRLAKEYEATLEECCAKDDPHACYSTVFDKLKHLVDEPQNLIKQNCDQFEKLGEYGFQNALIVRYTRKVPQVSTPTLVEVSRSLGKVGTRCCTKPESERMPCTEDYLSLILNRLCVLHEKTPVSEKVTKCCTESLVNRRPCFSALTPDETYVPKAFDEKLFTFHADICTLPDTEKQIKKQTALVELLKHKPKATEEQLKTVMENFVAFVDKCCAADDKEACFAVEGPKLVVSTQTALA
row,Compound,composite z-score
1,CON=C(C)CCN1CCCCc2nc(C)c(C)cc21,-0.16
2,CCOC(=O)[C@H](Cc1ccccc1)NC(=O)CCC1CC(OC(=O)NCc2cccc3ccccc23)CC2(CCCC(COC(=O)NCC3CCCCC3)O2)O1 (stereo partly specified),-0.112
3,CO[C@H]1COC(=O)CCC[C@H](C)[C@@H](OC)COC(=O)CC=C[C@@H]1C,-0.553
4,C[C@H]1C=CCC(=O)OC[C@H](C)C(=O)N2CCC[C@H]2C(=O)OC1,-0.68
5,CC(=O)OC[C@H]1O[C@H](CCON=C(C)C)C=C[C@@H]1OC(C)=O,0.123
6,CC(C)[C@@H](OCc1ccccc1)[C@H](C)C=NO[C@@H](C)c1cn([C@H](CO)Cc2ccccc2)nn1,0.449
7,O=C1C2=CC[C@H]3C(=O)N(C4CCCCC4)C(=O)[C@H]3[C@H]2[C@H](O)[C@@H]2O[C@H]12,0.964
8,CC(C)(C)N1C(=O)[C@H]2[C@H]3[C@H](O)[C@H](O)CC(=NNC(=O)OCc4ccccc4)[C@H]3CC[C@H]2C1=O,-0.316
9,CC(C)(C)N1C(=O)[C@H]2[C@H]3[C@H](O)[C@H](O)CC(=NNC(=O)OCc4ccccc4)[C@@H]3CC[C@H]2C1=O,0.303
10,O=C1C2=CC[C@H]3C(=O)N(C[C@@H]4CCCO4)C(=O)[C@H]3[C@H]2[C@H](O)[C@@H]2O[C@H]12,0.335
11,CO[C@@H]1C=CCC(=O)N[C@@H](C)C(=O)OC[C@@H](NS(=O)(=O)c2ccc(C)cc2)[C@H](C)C=CCC(=O)OC[C@H]1C,-1.19
12,C[C@@H]1CC[C@@H](C(=O)O)N[C@H]1c1cccc(N2CCOCC2)c1,0.262
13,CO[C@@H]1COC(=O)[C@@H]2CCCN2C(=O)[C@@H](C)COC(=O)CCC[C@H]1C,0.379
14,O=C1[C@H]2[C@H]3[C@H](O)[C@H](O)CC(=NOC[C@@H](O)COCc4ccco4)[C@@H]3CC[C@H]2C(=O)N1C1CCCCC1,0.0451
15,CC(CCC(=O)OC[C@H]1O[C@H](C#Cc2ccccc2)C=C[C@@H]1Oc1ccc(C)cc1)=NO[C@H](C)c1cn([C@@H]2COC[C@H]2O)nn1,-0.115
16,C[C@H]1CC[C@H]2C(=O)N[C@H](Cc3ccccc3)C(=O)N2[C@@H]1c1ccccc1,-0.456
17,CC(=O)OC[C@H]1O[C@H](CC=NO[C@H](C)c2cn([C@@H]3COC[C@H]3O)nn2)C=C[C@@H]1OC(C)=O,0.834
18,O=C1CCCC=C1C(O)COCc1ccccc1 (stereo unspecified),0.411

row,Compound,composite z-score
1,COc1ccc(COC(=O)NN=C2C[C@@H](O)[C@@H](O)[C@@H]3[C@@H]4C(=O)N(C5CCCCC5)C(=O)[C@@H]4CC[C@@H]23)cc1,0.157
2,COC(=O)CC=C[C@@H](C)[C@@H](C=NOC[C@@H](O)COCc1ccco1)OC,-0.15
3,O=C1[C@H]2[C@H]3[C@H](O)[C@H](O)CC(=NO[C@@H]4O[C@H](CO)[C@@H](O)[C@H](O)[C@H]4O)[C@@H]3CC[C@H]2C(=O)N1C[C@@H]1CCCO1,0.587
4,O=C1[C@H]2[C@H]3[C@H](O)[C@H](O)CC(=NOC[C@@H](O)COCc4ccco4)[C@@H]3CC[C@H]2C(=O)N1Cc1ccccc1,-0.123
5,CCOC(=O)[C@H](Cc1ccccc1)NC(=O)CCC1CC(OC(=O)NCCc2ccc(F)cc2)CC2(CCCC(COC(=O)NCc3cccc(C(F)(F)F)c3)O2)O1 (stereo partly specified),0.825
6,O=C1C=C[C@@H](O)[C@@H]2[C@@H]3C(=O)N(C4CCCCC4)C(=O)[C@@H]3CC[C@@H]12,0.13
7,CCN1C(=O)[C@H]2[C@@H]3C(=CC[C@H]2C1=O)C(=O)[C@H]1O[C@H]1[C@H]3O,-0.458
8,CCOC(=O)[C@H](Cc1ccccc1)NC(=O)CCC1CC(OC(=O)NCc2ccc3c(c2)OCO3)CC2(CCCC(COC(=O)NCCOc3ccccc3)O2)O1 (stereo partly specified),-0.245
9,CCN1C(=O)[C@H]2[C@H]3[C@H](O)[C@H](O)CC(=NO[C@H](C)c4cn([C@H](CO)Cc5ccccc5)nn4)[C@@H]3CC[C@H]2C1=O,0.818
10,COC(OC)[C@@H](C)[C@H](OC)[C@@H](C)[C@H](OC)c1ccccc1,-0.355
11,CO[C@@H]1COC(=O)[C@H](CCSC)NC(=O)CC=C[C@@H](C)COC(=O)[C@@H]2CCCN2C(=O)CC=C[C@H]1C,-1.43
12,CC(C)=NO[C@H](C)c1cn([C@@H]2COC[C@H]2O)nn1,0.392
13,CC(C)=NOC(C)CN1CCCc2nc(C)c(C)cc21 (stereo unspecified),0.297
14,CC#CCOCCC=C1c2ccccc2[C@@H](OC)[C@@H]1C,0.556
15,O=C1[C@H]2[C@H]3[C@H](O)[C@H](O)CC(=NO[C@@H]4O[C@H](CO)[C@@H](O)[C@H](O)[C@H]4O)[C@H]3CC[C@H]2C(=O)N1C[C@@H]1CCCO1,-0.011
16,O=C1C[C@H](c2ccccc2)[C@H](c2ccc(Br)cc2)O1,0.275
17,CO[C@H]1COC(=O)CC=C[C@@H](C)COC(=O)[C@H]2CCCN2C(=O)CC=C[C@H]1C,-0.893
18,O=C(NN=C1C[C@@H](O)[C@@H](O)[C@@H]2[C@@H]3C(=O)N(Cc4ccccc4)C(=O)[C@@H]3CC[C@H]12)OCc1ccccc1,0.055
